# From PubChem BioAssay (EPA / NIEHS)
# Records with an inconclusive call do not appear. The source made the active and inactive calls. Rule for the calls, unless noted: active = hit-call score of the fitted dose curve at least 0.9, where 1 is the maximum; inconclusive = response in the unintended direction; inactive = score below 0.9.
# Assays:
# [1] = read-out: Cytochrome P450 (CYP24A1_1), CYP24A1 (gene 1591); assay: LTEA_HepaRG_CYP24A1_1: Life Technologies and Expression Analysis (LTEA) Assay for Cytochrome P450 (CYP24A1_1) using HepaRG (AID 2283671; active = hit-call score of the fitted dose curve at least 0.9, where 1 is the maximum; inactive = score below 0.9); conditions: mRNA level, 48 h; actives raise or lower the signal
# Summary of the method: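 HepaRG, 48 h exposure, 8-pt half-log series from 100 uM in 0.5% DMSO, duplicates. Readout: TaqMan qRT-PCR of CYP24A1 mRNA, housekeeping-normalized (ACTB/GAPDH/POLR2A). Bidirectional curve fit vs DMSO baseline.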
# [2] = ArunA_CellTiter_hNC: Viability Assessment in the ArunA Biomedical's Oris Neural Crest (hNC) Cell Migration Assay (AID 2283752)
# Summary of the method: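 Human H9-derived neural crest cells plated on Matrigel (60,000/well) with LIF and bFGF, incubated 16 h, then exposed 72 h to chemical in test medium. Viability measured with CellTiter Aqueous One reagent; loss of signal versus DMSO.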
# [3] = ArunA_CellTiter_hNP: Viability Assessment in the ArunA Biomedical's Oris Neural Crest (hNC) Cell Migration Assay (AID 2283753)
# Summary of the method: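 H9-derived hNP1 neuroprogenitors, 60,000/well on Matrigel, cultured 16 h, then 72 h chemical exposure in test medium. Cell titer via CellTiter Aqueous One; positive-direction fit vs DMSO.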
# [4] = ArunA_NOG_NucleusCount: ArunA Biomedical's Neurite Outgrowth (NOG) Assay for Nucleus Count (AID 2283756)
# Summary of the method: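 Human H9-derived differentiated neurons were exposed for 48 h right after seeding. Hoechst-stained nuclei gated by size and intensity were counted by automated high-content imaging as viable neurons. Loss of signal vs DMSO.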
# [5] = ArunA_NOG_NeuriteLength: ArunA Biomedical's Neurite Outgrowth (NOG) Assay for Neurite Length (AID 2283757)
# Summary of the method: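 Differentiated human H9-derived neurons were exposed for 48 h from seeding, then stained with Hoechst and βIII-tubulin. Automated high-content imaging gave total neurite length per valid neuron, counting processes >10 um. Loss of signal was scored versus DMSO.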
# [6] = ArunA_NOG_NeuritesPerNeuron: ArunA Biomedical's Neurite Outgrowth (NOG) Assay for Neurites Per Neuron (AID 2283758)
# Summary of the method: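 Differentiated human H9-derived neurons exposed to chemicals for 48 h from seeding, then stained with Hoechst and βIII-tubulin/DyLight 488. Automated imaging counted neurites (processes >10 um) per valid neuron; loss of signal versus DMSO scored.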
# [7] = ArunA_NOG_BranchPointsPerNeurite: ArunA Biomedical's Neurite Outgrowth (NOG) Assay for Branch Points Per Neurite (AID 2283759)
# Summary of the method: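 Automated image analysis traced neurites (processes >10 um) from valid cell bodies after Hoechst and βIII-tubulin staining. hNN cells from H9 embryonic stem cells, 48 h exposure. Fitted bidirectionally against DMSO.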
# [8] = tested on: Thyroperoxidase (TPO), gene 445522; assay: CCTE_Simmons_GUA_TPO: CCTE's Guaiacol Assay for Thyroperoxidase (TPO) Inhibition, Simmons Lab (AID 2283750)
# Summary of the method: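 Porcine thyroid microsomes (25 ug) in 200mM potassium phosphate, preincubated 30 s at 37C with compound (8 concentrations, 5 nM–87.5 uM) and 35mM guaiacol; 1mM H2O2 starts reaction. Absorbance change at 450nm over first 80 s; loss of signal versus DMSO, three replicates.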
# [9] = ArunA_Migration_hNP: ArunA Biomedical's Oris Neuroprogenitor (hNP) Cell Migration Assay (AID 2283754)
# Summary of the method: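 Human H9-derived hNP1 neuroprogenitors on Matrigel with LIF/bFGF, plated around seeding stoppers for 16 h at 37C; stoppers removed at start of 72 h chemical exposure. Calcein-AM staining, fluorescence 494/517 nm in detection zone; loss-of-signal vs DMSO; cytochalasin D control.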
# [10] = ArunA_Migration_hNC: ArunA Biomedical's Oris Neural Crest (hNC) Cell Migration Assay (AID 2283755)
# Summary of the method: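 Human H9-derived neural crest stem cells, 60,000/well on Matrigel, 16 h at 37C, then 72 h chemical exposure after seeding-stopper removal. Migration into detection zone read as calcein-AM fluorescence (ex494/em517), relative to DMSO.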
# [11] = Tanguay_ZF_120hpf_TR_legacy: (Legacy) Oregon State University Tanguay Lab 120 Hour Post-fertilization zebrafish Assay for Touch Response (AID 2283667)
# Summary of the method: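 Tropical 5D wild-type zebrafish embryos were exposed statically in sealed, foil-covered plates at 28C until 120 hpf, with 0.64% (vol/vol) final DMSO. Touch response was scored as present or absent; embryos that died were not scored.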
# [12] = target: Luciferin 4-monooxygenase (Photinus pyralis) (UniProt P08659); assay: CCTE_Simmons_QuantiLum_inhib_2: CCTE's Firefly Luciferase Inhibition Assay, Simmons Lab (AID 2283767)
# Sequence of Luciferin 4-monooxygenase (Photinus pyralis) (P08659 whole entry, looked up): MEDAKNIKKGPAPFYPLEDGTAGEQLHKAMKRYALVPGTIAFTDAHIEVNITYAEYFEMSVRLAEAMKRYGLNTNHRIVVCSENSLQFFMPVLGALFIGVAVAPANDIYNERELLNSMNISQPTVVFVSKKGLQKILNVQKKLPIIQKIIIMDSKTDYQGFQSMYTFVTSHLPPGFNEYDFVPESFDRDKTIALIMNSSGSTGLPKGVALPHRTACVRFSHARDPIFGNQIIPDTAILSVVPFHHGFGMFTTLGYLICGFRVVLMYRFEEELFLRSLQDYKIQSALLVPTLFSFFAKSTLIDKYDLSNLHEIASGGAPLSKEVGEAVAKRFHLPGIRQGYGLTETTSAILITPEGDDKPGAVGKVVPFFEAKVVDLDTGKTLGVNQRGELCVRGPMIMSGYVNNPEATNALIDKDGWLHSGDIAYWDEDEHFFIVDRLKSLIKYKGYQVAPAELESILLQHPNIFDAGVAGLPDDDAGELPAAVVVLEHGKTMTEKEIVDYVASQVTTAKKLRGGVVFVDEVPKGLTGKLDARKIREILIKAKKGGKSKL
# Summary of the method: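 Cell-free recombinant firefly luciferase (5 ng/well) in 200mM potassium phosphate with 1 mg/ml BSA, 30 min at 37C with 8 concentrations from 5 nM to 87.5 uM [final], 0.5% DMSO. Luminescence read after D-luciferin (150uM)/dATP (147uM) reagent injection, pH 7.8; triplicates.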
# [13] = tested on: zebrafish Androgen Receptor (AR), gene 100005148; assay: ATG_zfAR_XSP1: Attagene TRANS-FACTORIAL Multi-Species (XSP1) HepG2 Assay for zebrafish Androgen Receptor (AR) (AID 2283771)
# Summary of the method: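 HepG2 cells were transiently transfected with a zebrafish AR-GAL4 reporter system and partially stimulated with 3 nM 6-alpha-fluorotestosterone. Reporter mRNA was measured after 24 h dosing by RT-PCR with capillary electrophoresis, and gain-of-signal was fitted relative to DMSO.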
smiles,measurement,setting,value
CCCC(CCC)C(=O)O,outcome,[1],inactive
same,outcome,[2],inactive
same,outcome,[3],inactive
same,AC50,[4],82.6 µM (active)
same,AC50,[5],77.4 µM (active)
same,AC50,[6],91.1 µM (active)
same,AC50,[7],69.6 µM (active)
c1ccc2cc3ccccc3cc2c1,outcome,[1],inactive
NNC(=O)c1ccncc1,AC50,[8],20.7 µM (active)
C[C@@H](Oc1ccc(CNC(=O)c2cccnc2Oc2ccc3c(c2)OCO3)c(F)c1)C(=O)O,outcome,[8],inactive
Cn1cc[nH]c1=S,outcome,[9],inactive
same,outcome,[10],inactive
same,AC50,[4],5.5 µM (active)
same,AC50,[5],6.43 µM (active)
same,AC50,[6],5.75 µM (active)
same,AC50,[7],7.98 µM (active)
CCOC(N)=O,outcome,[11],inactive
COc1cc2c(c(OC)c1OC)-c1ccc(OC)c(=O)cc1[C@@H](NC(C)=O)CC2,AC50,[1],0.067 µM (active)
CCCCCCCCCC,outcome,[2],inactive
CCN(CC)C(=S)SSC(=S)N(CC)CC,AC50,[2],8.19 µM (active)
same,AC50,[3],7.2 µM (active)
same,AC50,[9],0.405 µM (active)
same,AC50,[5],15.5 µM (active)
same,AC50,[6],14.5 µM (active)
OCCNCCO,AC50,[5],24.8 µM (active)
same,AC50,[6],20.2 µM (active)
same,AC50,[7],15.4 µM (active)
O=S1(=O)CCCO1,outcome,[12],inactive
CC(C)C(=O)Nc1ccc([N+](=O)[O-])c(C(F)(F)F)c1,outcome,[13],inactive
